Screening results (PubChem)
FBA Mtb inh: Mtb FBA enzyme inhibitors, primary screen, biochemical, fluorescence, strain H37Rv; Fructose-bisphosphate aldolase (Mycobacterium tuberculosis (strain ATCC 25618 / H37Rv)), …; purified M. tuberculosis FBA, fluorescence read-out; inhibition, % at 1 µM; 2.3% of 360,000 active; AID 588726, 2011; in the data active = inhibition above about 27%
Target sequence (P9WQA3 whole entry, looked up): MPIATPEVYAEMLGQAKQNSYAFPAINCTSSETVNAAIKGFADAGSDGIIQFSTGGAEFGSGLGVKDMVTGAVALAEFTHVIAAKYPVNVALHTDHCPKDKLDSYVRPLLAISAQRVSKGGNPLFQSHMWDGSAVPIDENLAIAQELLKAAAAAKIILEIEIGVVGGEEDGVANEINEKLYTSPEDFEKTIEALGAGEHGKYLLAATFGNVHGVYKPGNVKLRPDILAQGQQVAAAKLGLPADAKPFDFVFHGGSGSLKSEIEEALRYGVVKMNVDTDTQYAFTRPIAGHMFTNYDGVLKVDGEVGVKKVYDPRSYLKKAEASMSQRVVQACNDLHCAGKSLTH
Mtb bLac sens: beta-lactam sensitization of Mtb H37Rv, H37Rv | inhibition, % at 25 µM | M. tuberculosis H37Rv growth with meropenem, percent inhibition | 0.27% of 330,000 active; call rule not given here;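 note: growth measured after seven days incubation then overnight dye step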
RecA intein inh: Mtb RecA intein splicing inhibitors, primary screen, biochemical, fluorescence, HTS; Protein RecA (Mycobacterium tuberculosis (strain ATCC 25618 / H37Rv)), P9WHJ3; inhibition, % (test concentration not listed); 0.75% of 290,000 active; cell-free RecA intein splicing; AID 2221, 2009; in the data active = inhibition above about 30%
CCHF vOTU inh-1: CCHFV vOTU protease inhibitors, primary screen, biochemical, Pep-AMC substrate, fluorescence; Crimean-Congo hemorrhagic fever virus L polyprotein viral ovarian tumor (vOTU) protease …; inhibition, % at 11.5 µM; 0.55% of 370,000 active; AID 651958, 2012
GDH-TPI counter: GDH-TPI coupling enzyme inhibitors, primary screen, artefact control for M. tuberculosis FBA inhibitor project, biochemical, absorbance, full deck. 1.2% of 360,000 active. GDH-TPI coupled enzyme counterscreen, NADH absorbance. inhibition, % at 4.8 µM
CCHF vOTU inh-2: CCHFV vOTU protease inhibitors, confirmation, biochemical, Pep-AMC substrate, fluorescence | shares compounds with CCHF vOTU inh-1 | Recombinant CCHFV vOTU | inhibition, % at 11.5 µM | 17% of 1,900 active
Numbers stand for hits; i = inactive; nt = no result given. Most compounds without a hit are left out; they make up all but 4.2% or so of the library. Cut-off read from the data, not from the text of the source, unless noted: active = inhibition above about 30%; inactive = the rest.

SMILES	FBA Mtb inh	Mtb bLac sens	RecA intein inh	CCHF vOTU inh-1	GDH-TPI counter	CCHF vOTU inh-2
N#Cc1ccc(NCCCN2CCC(C(O)(c3ccccc3)c3ccccc3)CC2)cc1	nt	nt	nt	i	nt	nt
CCOC(=O)c1sc(=S)n(-c2ccc(OC)cc2)c1N	i	i	i	i	i	nt
CCOc1cccc(-c2c(C(=O)N/N=C/c3ccc(C)s3)nnn2-c2nonc2N)c1	i	i	i	i	i	nt
CCCNS(=O)(=O)c1ccc(Oc2ncc(C(F)(F)F)cc2Cl)cc1	i	i	i	31	i	i
CCOc1ccc(C2C=C(c3ccccc3)Nc3ncnn32)cc1 (stereo unspecified)	nt	i	i	nt	nt	nt
COc1cccc(-c2ccc(NC(=O)C3CCCN(Cc4cnn(C(C)C)c4)C3)cc2)c1 (stereo unspecified)	i	i	i	i	i	nt
C=CCN1C=CC(=C/C=C(/C#N)C(=O)OCC)C=C1	i	i	i	38	i	30
CC(=O)c1ccc(NC2=C(N3CCOCC3)C(=O)c3ccccc3C2=O)cc1	i	i	i	93	i	67
CCOC(=O)C1(Cc2ccccc2)CCN(Cc2ccnc3ccccc23)CC1	nt	nt	nt	i	nt	nt
CC(=O)N1CCN(C2=Nc3ccccc3Sc3ccccc32)CC1	nt	nt	nt	i	nt	nt
COc1ccc(C(=O)OCC(=O)N2c3ccccc3CC2C)cc1S(=O)(=O)N1CCOCC1 (stereo unspecified)	i	nt	nt	i	i	nt
CC(C)(C)C(=O)[C@@H]1[C@@H]2C(=O)N(c3ccc4c(c3)OCCO4)C(=O)[C@@H]2C2c3ccccc3C=CN21 (stereo partly specified)	i	i	i	53.5	i	i
O=C(COC(=O)c1ccc([N+](=O)[O-])s1)NC(=O)NCc1ccccc1	i	i	i	53	i	48
CC1(c2nnnn2Cc2ccccc2)CCCC(=O)N1Cc1cccs1 (stereo unspecified)	nt	nt	nt	i	nt	nt
C=CCNC(=O)CN(C(=O)Cc1ccc(Cl)cc1)c1cccc(Br)c1	nt	nt	nt	i	nt	nt
CCOc1ccc(NC2=C(OC)C(=O)c3ccccc3C2=O)cc1	i	i	i	61.6	i	i
COc1ccc(S(=O)(=O)NCC(c2ccco2)N2CCc3ccccc3C2)cc1 (stereo unspecified)	i	i	i	35	i	i
Cc1ccccc1OCC(=O)N1N=C(C(F)(F)F)CC1(O)C(C)(C)C (stereo unspecified)	i	i	nt	33	i	i
CCCN(CC(=O)Nc1ccccc1C)C(=O)c1ccc(C(=O)c2ccccc2)cc1	i	i	i	i	i	nt
Cc1cccc(-c2cccc3c4c([nH]c23)[C@@H]2C[C@H](N(C)C(=O)c3ccco3)[C@H]([C@H](C)O)C(=O)N2CC4)c1	nt	nt	nt	i	nt	nt
CC(C)n1c(SC2C(=O)CC(C)(C)CC2=O)nc2c1c(=O)n(C)c(=O)n2C	i	i	i	30	i	i
O=C(NCCc1c[nH]c2ccccc12)OCc1cn(Cc2c(F)cccc2F)nn1	nt	nt	nt	i	nt	nt
CN(C)c1ccc(N/C=C/C(=O)c2ccco2)cc1	i	i	i	67.7	i	i
Cc1nc(/N=C\c2ccc(N(C)C)cc2)sc1C	i	i	i	i	i	nt
COC(=O)[C@]12C[C@H](CC(=O)NCc3cccs3)C(=O)N(Cc3ccc(Cl)cc3Cl)C1=C[C@H](C1CCCC1)O[C@@H]2C	nt	nt	nt	i	nt	nt
O=C(COC(=O)c1ccc([N+](=O)[O-])s1)NCc1ccc(F)cc1	i	nt	i	71	i	77
COC(=O)c1ccccc1NC(=O)COC(=O)C1CCCCC1	i	i	i	32	i	i
O=S(=O)(c1ccc(F)cc1)N1CCCc2nc(-c3ccc(F)cc3)ccc21	nt	nt	nt	i	nt	nt
CCCCNC(=O)c1nc(C2CCN(S(=O)(=O)c3csc(C(=O)O)c3)CC2)oc1-c1ccccc1	i	nt	nt	30	nt	i
